In article PMC11995724, “Antibiotic target discovery by integrated phenotypic and activity-based profiling of electrophilic fragments” (Cell chemical biology, 2025):
The campaign covered roughly 3,200 compounds. About 75 (2%) showed an effect of 50% or more. The full list was thinned out, with strong results kept by preference.

These compounds were tested on T1, S. aureus MSSA476. Conditions: relative growth, OD600, TSB; 25 µM; inhibitor.
T1 construct: MSSA476
Set-up: species or system S. aureus MSSA476 (TSB) or V. cholerae SAD30 (LB); 384-well bacterial growth screen at 25 uM, OD600 relative to DMSO control

Structure (SMILES)	% of control remaining [%]
O=C1C=CC(=O)N1c1ccc(OC(F)F)cc1 [10-P11, 1-[4-(difluoromethoxy)phenyl]-2,5-dihydro-1H-pyrrole-2,5-dione]	110.313
CCOC(=O)c1[nH]c(C)c(C(=O)CCl)c1C [10-A10, ethyl 4-(2-chloroacetyl)-3,5-dimethyl-1H-pyrrole-2-carboxylate]	136.563
Cc1nn(-c2ccccc2)c(C)c1CN(C)C(=O)CCl [7-B03, 2-chloro-N-[(3,5-dimethyl-1-phenyl-1H-pyrazol-4-yl)methyl]-N-methylacetamide]	93.5636
CCc1cc(SC#N)cc(C)c1NC(=O)CCl [4-M04, 2-chloro-N-[4-(cyanosulfanyl)-2-ethyl-6-methylphenyl]acetamide]	101.382
C=CC(=O)NCC1(S(=O)(=O)CC)CC1 [3-O13, N-{[1-(ethanesulfonyl)cyclopropyl]methyl}prop-2-enamide]	91.2495
O=C1CCc2cc(C(=O)CCl)ccc2N1 [10-M03, 6-(2-chloroacetyl)-1,2,3,4-tetrahydroquinolin-2-one]	83.125
CN1C=CC(=C(C#N)C(=O)CCl)C=C1 [10-G21, 4-chloro-2-(1-methyl-1,4-dihydropyridin-4-ylidene)-3-oxobutanenitrile]	112.5
Cc1cc(C(=O)CCl)c(C)n1-c1cc(Cl)cc(Cl)c1 [10-I04, 2-chloro-1-[1-(3,5-dichlorophenyl)-2,5-dimethyl-1H-pyrrol-3-yl]ethan-1-one]	0
COc1ccc(-c2csc(NC(=O)CCl)n2)c(OC)c1 [4-F12, 2-chloro-N-[4-(2,4-dimethoxyphenyl)-1,3-thiazol-2-yl]acetamide]	83.4683
CCOc1ccccc1NC(=O)C(C#N)=Cc1c(F)cccc1F [8-G21, 2-cyano-3-(2,6-difluorophenyl)-N-(2-ethoxyphenyl)prop-2-enamide]	69.3776
C=CC(=O)NCc1cc(Cl)cc(S(C)(=O)=O)c1 [3-N15, N-[(3-chloro-5-methanesulfonylphenyl)methyl]prop-2-enamide]	97.5185
O=C(CCl)NC(=O)c1ccc(OC(F)F)cc1 [5-J22, N-(2-chloroacetyl)-4-(difluoromethoxy)benzamide]	106.011
O=C(CCl)c1sccc1Cl [10-K11, 2-chloro-1-(3-chlorothiophen-2-yl)ethan-1-one]	10.3125
C=CC(=O)N(CC)CC(=O)N1CCCC1c1ccc(F)cc1C (centres unmarked) [2-F08, N-ethyl-N-{2-[2-(4-fluoro-2-methylphenyl)pyrrolidin-1-yl]-2-oxoethyl}prop-2-enamide]	97.1279
O=C1C=CC(=O)N1c1ccccc1Sc1ccc(Cl)cc1 [10-A03, 1-{2-[(4-chlorophenyl)sulfanyl]phenyl}-2,5-dihydro-1H-pyrrole-2,5-dione]	10.9375
CC(Cl)C(=O)N1CCCC(NS(=O)(=O)c2cccc(F)c2)C1 (centres unmarked) [7-C13, N-[1-(2-chloropropanoyl)piperidin-3-yl]-3-fluorobenzene-1-sulfonamide]	102.355
N#CC(=Cc1ccc2c(c1)OCO2)C(=O)NCc1ccccc1 [8-A09, 3-(1,3-dioxaindan-5-yl)-N-benzyl-2-cyanoprop-2-enamide]	113.527
CC(C)NC(=O)C(C#N)=Cc1cccc2ccccc12 [8-P06, 2-cyano-3-(naphthalen-1-yl)-N-(propan-2-yl)prop-2-enamide]	127.801
Cc1ccccc1NC(=O)C(C#N)=Cc1ccc2c(c1)OCCO2 [8-J03, 2-cyano-3-(2,3-dihydro-1,4-benzodioxin-6-yl)-N-(2-methylphenyl)prop-2-enamide]	129.461
O=C1C=CC(=O)N1CCc1ccccc1 [10-E20, 1-(2-phenylethyl)-2,5-dihydro-1H-pyrrole-2,5-dione]	58.4375
O=C(CCl)N1CCCSc2ccccc21 [4-E16, 2-chloro-1-(2,3,4,5-tetrahydro-1,5-benzothiazepin-5-yl)ethan-1-one]	116.627
O=C(CCl)Cc1ccc(Cl)c(Cl)c1 [10-E15, 1-chloro-3-(3,4-dichlorophenyl)propan-2-one]	111.25
CS(=O)(=O)NCCc1ccc(C(=O)CCl)cc1 [10-D06, N-{2-[4-(2-chloroacetyl)phenyl]ethyl}methanesulfonamide]	79.375
COc1ccc(-n2c(C)cc(C(=O)CCl)c2C)cc1 [10-I12, 2-chloro-1-[1-(4-methoxyphenyl)-2,5-dimethyl-1H-pyrrol-3-yl]ethan-1-one]	127.813
CC(=O)NCCc1cc(C(=O)CCl)ccc1F [10-O05, N-{2-[5-(2-chloroacetyl)-2-fluorophenyl]ethyl}acetamide]	128.438
Cc1cc(C(=O)CCl)c(C)n1-c1ccc(S(N)(=O)=O)cc1 [10-N14, 4-[3-(2-chloroacetyl)-2,5-dimethyl-1H-pyrrol-1-yl]benzene-1-sulfonamide]	121.875
